Data taken from PubChem BioAssay (NCATS).
Inconclusive results are not listed. A call without a number means that no potency is given here. A number with no mark means an inactive call. Calls of active or inactive are those of the source. Calls come from the whole dose curve; as a rule, active = well fitted inhibition curve with a large enough effect; inconclusive = small, poorly fitted or top-dose-only effect; inactive = flat fitted curve, though single readings scatter.

tested on: Zika virus NS2B-NS3 protease; assay: Primary screen GU AMC qHTS for Zika virus inhibitors (AID 1347154); details: Zika NS2B-NS3 unlinked protease, AMC fluorogenic substrate; series mostly up to 54.1 µM; activity change, negative = inhibition: at the top concentration; note: nearly all actives have a fitted effect of over 70% in size
How it was run: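 Fluorogenic AMC-substrate cleavage by noncovalent NS2B-NS3 protease complex (25 nM, pH 8.0 Tris buffer with Tween 20) followed for 15 minutes at room temperature (~20% conversion). Percent inhibition from ex340/em450 signal change, fitted by 4-parameter Hill equation.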

Compound | activity change, negative = inhibition | Potency
COc1c(O)cc2c(c1O)[C@@H]1O[C@H](CO)[C@@H](O)[C@H](O)[C@H]1OC2=O | -3.82% | 
Cc1cccc(C)c1OCC(=O)N[C@@H](Cc1ccccc1)[C@@H](O)C[C@H](Cc1ccccc1)NC(=O)[C@H](C(C)C)N1CCCNC1=O |  | inactive
N[C@@H](Cc1cc(I)c(Oc2cc(I)c(O)c(I)c2)c(I)c1)C(=O)O |  | inactive
O=C(O)c1cccc(-c2noc(-c3ccccc3F)n2)c1 |  | inactive
O=c1cc(N2CCOCC2)oc2c(-c3ccccc3)cccc12 |  | inactive
Cc1cccc(C#Cc2ccccc2)n1 |  | inactive
COC(=O)C1=C(C)NC(C)=C(C(=O)OCCCN2CCC(c3ccccc3)(c3ccccc3)CC2)C1c1cccc([N+](=O)[O-])c1 (configuration not stated) |  | inactive
CC1=C(C)C(=O)C(C(CCCCCC(=O)O)c2ccccc2)=C(C)C1=O (configuration not stated) |  | inactive
S=c1nc[nH]c2nc[nH]c12 |  | inactive
CCOC(=O)C1=C[C@@H](OC(CC)CC)[C@H](NC(C)=O)[C@@H](N)C1 | -0.505% | 
OC(CN1CCN(c2cccc(Cl)c2)CC1)C(c1ccccc1)c1ccccc1 (configuration not stated) | 2.84% | 
NC(=O)Cc1cccc(C(=O)c2ccccc2)c1N |  | inactive
CC1=C(C(=O)O)N2C(=O)[C@@H](NC(=O)[C@H](N)C3=CCC=CC3)[C@H]2SC1 |  | inactive
O=C(CS(=O)Cc1ccco1)NCC=CCOc1cc(CN2CCCCC2)ccn1 (configuration not stated) | 4.72% | 
Cc1cc(Cl)ccc1OCCCC(=O)NO | -3.01% | 
CCCCC(CC)COC(=O)C(C#N)=C(c1ccccc1)c1ccccc1 (configuration not stated) | 5.98% | 
O=C1c2ccccc2-c2n[nH]c3cccc1c23 |  | inactive
